Source: PubChem BioAssay
The source made the active and inactive calls.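 The calls were made as follows: active = thallium flux through the channel raised or lowered by more than 3 SD from vehicle-only wells, actives on both sides; inactive = the rest.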

Tests used:
Assay in all cases: BK channel mutant inhibitors and activators – cell-based, U2OS BacMam, thallium flux, beta subunits, selectivity assay, profiling panel (AID 1259406);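 also: initial slope of Thallos dye fluorescence rise after thallium is added; log ratio against the mean of 0.3% DMSO vehicle wells on the same plate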
F380Y = conditions: U2OS BacMam BK variants, at 30 µM
F380Y/beta1 = conditions: U2OS BacMam BK variants, at 30 µM
F380Y/beta2Delta = conditions: U2OS BacMam BK variants, at 30 µM
F380Y/beta4 = conditions: U2OS BacMam BK variants, at 30 µM
[1] = biological target: Calcium-activated potassium channel subunit alpha-1 (Homo sapiens) + Leucine-rich repeat-containing protein 26 (Homo sapiens) (UniProt Q12791+Q2I0M4); conditions: U2OS BacMam BK variants, F380Y/Slo1WT/gamma1, at 30 µM
R275C = conditions: U2OS BacMam BK variants, at 30 µM
R275C/beta1 = conditions: U2OS BacMam BK variants, at 30 µM
R275C/beta2Delta = conditions: U2OS BacMam BK variants, at 30 µM
R275C/beta4 = conditions: U2OS BacMam BK variants, at 30 µM
R275C/Slo1WT/beta2 = conditions: U2OS BacMam BK variants, at 30 µM

Measured: log fold change Tl+ flux

Calcium-activated potassium channel subunit alpha-1 (Homo sapiens) + Leucine-rich repeat-containing protein 26 (Homo sapiens), sequence (Q2I0M4 whole entry, looked up, one chain of several): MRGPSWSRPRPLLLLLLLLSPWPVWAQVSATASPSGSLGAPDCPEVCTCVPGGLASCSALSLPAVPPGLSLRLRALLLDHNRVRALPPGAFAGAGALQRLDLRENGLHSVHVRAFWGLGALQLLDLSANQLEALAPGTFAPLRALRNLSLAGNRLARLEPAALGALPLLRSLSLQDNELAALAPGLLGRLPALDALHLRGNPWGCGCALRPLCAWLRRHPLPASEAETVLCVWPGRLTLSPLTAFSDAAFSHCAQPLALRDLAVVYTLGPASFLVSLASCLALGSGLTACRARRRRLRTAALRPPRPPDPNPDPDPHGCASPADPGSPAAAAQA

Cc1nn(-c2ccccc2)nc1CNC(=O)COc1ccccc1
inactive: F380Y -0.0388 | F380Y/beta1 -0.0688 | F380Y/beta2Delta -0.0499 | F380Y/beta4 -0.0891 | [1] -0.0325 | R275C -0.00552 | R275C/beta1 -0.0187 | R275C/beta2Delta 0.0169 | R275C/beta4 -0.0424 | R275C/Slo1WT/beta2 0.0189

Cc1ccccc1C=C1N=C(c2ccccc2)OC1=O
inactive: F380Y -0.012 | F380Y/beta1 0.0199 | F380Y/beta2Delta 0.0497 | F380Y/beta4 -0.0336 | [1] -0.00351 | R275C -0.000743 | R275C/beta1 0.036 | R275C/beta2Delta 0.0102 | R275C/beta4 0.00185 | R275C/Slo1WT/beta2 0.0353

Cc1[nH]n(-c2c(Cl)cc(C(F)(F)F)cc2Cl)c(=O)c1N=Nc1ccccc1
inactive: F380Y 0.0138 | F380Y/beta1 0.00301 | F380Y/beta2Delta 0.00886 | F380Y/beta4 0.0101 | [1] -0.0146 | R275C -0.0246 | R275C/beta1 0.00755 | R275C/beta2Delta 0.0171 | R275C/beta4 -0.0209 | R275C/Slo1WT/beta2 -0.029

C#Cc1cccc(NS(=O)(=O)c2ccc(Cl)c(Cl)c2)c1
inactive: R275C -0.0107 | R275C/Slo1WT/beta2 -0.0633
active: F380Y 0.107 | F380Y/beta1 0.533 | F380Y/beta2Delta 0.116 | F380Y/beta4 0.222 | [1] 0.182 | R275C/beta1 0.291 | R275C/beta2Delta 0.158 | R275C/beta4 0.196

O=C(O)CC1(CC(=O)Nc2cccc3nsnc23)CCCCC1
inactive: F380Y 0.0408 | F380Y/beta1 0.0186 | F380Y/beta2Delta 0.0387 | F380Y/beta4 0.0555 | [1] 0.00374 | R275C 0.055 | R275C/beta1 0.00874 | R275C/beta2Delta 0.00584 | R275C/beta4 0.0536 | R275C/Slo1WT/beta2 0.0319

Cc1noc(C)c1C(=O)Sc1nccc(C(F)(F)F)n1
inactive: F380Y -0.0193 | F380Y/beta1 0.00713 | F380Y/beta2Delta -0.00114 | F380Y/beta4 0.0508 | [1] -0.00072 | R275C 0.00122 | R275C/beta1 0.0433 | R275C/beta2Delta -0.013 | R275C/beta4 0.0297 | R275C/Slo1WT/beta2 -0.0512

N#CC(NCc1ccccc1Cl)=C(C#N)NCc1c(F)cccc1Cl
inactive: F380Y -0.0652 | F380Y/beta1 -0.0209 | F380Y/beta2Delta -0.0204 | R275C/beta2Delta -0.0733 | R275C/Slo1WT/beta2 0.00197
active: F380Y/beta4 -0.171 | [1] -0.129 | R275C -0.2 | R275C/beta1 -0.262 | R275C/beta4 -0.185

Cc1ccc(S(C)(=O)=NC(=O)c2ccc(-c3cc(C(F)(F)F)nn3C)s2)cc1 (stereo not given)
inactive: F380Y -0.000678 | F380Y/beta1 0.0247 | F380Y/beta2Delta -0.011 | F380Y/beta4 0.0284 | [1] 0.0389 | R275C -0.0362 | R275C/beta1 0.013 | R275C/beta2Delta 0.015 | R275C/beta4 0.00574 | R275C/Slo1WT/beta2 0.0204

COCCCNC1=C(C#N)C(=O)NC(c2cccs2)S1 (stereo not given)
inactive: F380Y 0.041 | F380Y/beta1 0.00355 | F380Y/beta2Delta 0.0315 | F380Y/beta4 -0.00136 | [1] 0.0147 | R275C -0.0102 | R275C/beta1 0.0346 | R275C/beta2Delta 0.0144 | R275C/beta4 -0.0186 | R275C/Slo1WT/beta2 -0.0245

CC1(C)CC(=O)N(c2cc(Cl)cc(Cl)c2)C(=O)C1
inactive: F380Y 0.0251 | F380Y/beta1 0.0345 | F380Y/beta2Delta 0.0195 | F380Y/beta4 -0.021 | [1] -0.00455 | R275C -0.0193 | R275C/beta1 0.025 | R275C/beta2Delta 0.032 | R275C/beta4 -0.0103 | R275C/Slo1WT/beta2 -0.0488

O=S(=O)(Nc1cc(Cl)c(-n2cccc2)cc1Oc1ccc(Cl)cc1)c1ccc(Cl)cc1
inactive: F380Y 0.0117 | F380Y/beta1 -0.0223 | F380Y/beta2Delta 0.00907 | F380Y/beta4 -0.0612 | [1] -0.0472 | R275C 0.0112 | R275C/beta1 -0.0614 | R275C/beta2Delta -0.0256 | R275C/beta4 0.0232 | R275C/Slo1WT/beta2 -0.0536

Cc1nc(-c2ccc(C(F)(F)F)cc2)sc1CO
active: F380Y/beta1 0.197 | F380Y/beta4 0.104 | [1] 0.156 | R275C/beta2Delta 0.0843 | R275C/beta4 0.0953
inactive: F380Y 0.0603 | F380Y/beta2Delta 0.0517 | R275C 0.0174 | R275C/beta1 0.0853 | R275C/Slo1WT/beta2 0.00529

FC(F)(F)COc1ccc(-c2nnc(SCc3ccccc3C(F)(F)F)o2)cn1
inactive: F380Y 0.00456 | F380Y/beta1 -0.0223 | F380Y/beta2Delta -0.0257 | F380Y/beta4 -0.0497 | [1] -0.0179 | R275C -0.0108 | R275C/beta1 0.0313 | R275C/beta2Delta -0.0204 | R275C/beta4 0.0273 | R275C/Slo1WT/beta2 0.0157

CC(=O)c1cc2cc(Cl)cc(Cl)c2oc1=O
inactive: F380Y 0.0337 | F380Y/beta1 0.0359 | F380Y/beta2Delta -0.0227 | F380Y/beta4 -0.0296 | [1] -0.0196 | R275C -0.0332 | R275C/beta1 0.029 | R275C/beta2Delta 0.0111 | R275C/beta4 -0.0163 | R275C/Slo1WT/beta2 -0.0243

Cc1cc(CNCC(O)C(F)(F)F)no1 (stereo not given)
inactive: F380Y -0.0368 | F380Y/beta1 0.043 | F380Y/beta2Delta -0.0229 | F380Y/beta4 0.06 | [1] 0.018 | R275C 0.0241 | R275C/beta1 -0.0759 | R275C/beta2Delta -0.018 | R275C/beta4 0.0165 | R275C/Slo1WT/beta2 0.0726

CCc1nc2ccccc2nc1N1CCN(S(=O)(=O)c2ccc(Cl)cc2)CC1
inactive: F380Y -0.00553 | F380Y/beta1 -0.0118 | F380Y/beta2Delta -0.00426 | F380Y/beta4 -0.00719 | [1] -1.3e-05 | R275C 0.0269 | R275C/beta1 0.0201 | R275C/beta2Delta -0.0214 | R275C/beta4 0.00696 | R275C/Slo1WT/beta2 -0.0158

COC(=O)C(C#N)=C1NC(C)=NC(SC)=C1C#N
inactive: F380Y -0.0152 | F380Y/beta1 0.03 | F380Y/beta2Delta -0.00376 | F380Y/beta4 0.021 | [1] 0.0176 | R275C -0.014 | R275C/beta1 -0.0163 | R275C/beta2Delta -0.0169 | R275C/beta4 -0.0352 | R275C/Slo1WT/beta2 0.0253

O=C1NC2CC2N1C(=O)OCc1ccccc1 (stereo not given)
inactive: F380Y 0.0285 | F380Y/beta1 -0.00537 | F380Y/beta2Delta 0.0281 | F380Y/beta4 0.054 | [1] -0.0415 | R275C 0.00866 | R275C/beta1 0.00489 | R275C/beta2Delta 0.0219 | R275C/beta4 -0.029 | R275C/Slo1WT/beta2 -0.0313

Cc1c(C(=O)Nc2ccc(N3CCOCC3)c(Cl)c2)cnn1-c1ccc(F)cc1
inactive: F380Y -0.0177 | F380Y/beta1 -0.00879 | F380Y/beta2Delta -0.0427 | F380Y/beta4 0.0219 | [1] -0.0278 | R275C -0.00699 | R275C/beta1 0.0051 | R275C/beta2Delta -0.0229 | R275C/beta4 0.0362 | R275C/Slo1WT/beta2 0.000473

CC(=O)C1=C(C)Nc2ccccc2S1
inactive: F380Y 0.0144 | F380Y/beta1 -0.00709 | F380Y/beta2Delta -0.0326 | F380Y/beta4 -0.00774 | [1] -0.000563 | R275C 0.0464 | R275C/beta1 -0.0243 | R275C/beta2Delta -0.0168 | R275C/beta4 -0.00794 | R275C/Slo1WT/beta2 0.0465

O=C(CN1c2ccccc2Sc2ccccc21)NN=Cc1ccco1
inactive: F380Y 0.028 | F380Y/beta1 0.0239 | F380Y/beta2Delta -0.0113 | [1] 0.0102 | R275C -0.00994 | R275C/beta1 0.0301 | R275C/beta2Delta -0.0092 | R275C/beta4 0.0737 | R275C/Slo1WT/beta2 0.032
active: F380Y/beta4 -0.113

Cc1nn(Cc2nnc(-c3cc(C(F)(F)F)cc(C(F)(F)F)c3)o2)c(C)c1Br
inactive: F380Y -0.000532 | F380Y/beta1 -0.0352 | F380Y/beta2Delta -0.0793 | F380Y/beta4 -0.0305 | [1] -0.0495 | R275C -0.0117 | R275C/beta1 -0.0379 | R275C/beta2Delta -0.0199 | R275C/beta4 0.00363 | R275C/Slo1WT/beta2 0.0313

CN(C1CCCCC1)S(=O)(=O)c1cccs1
inactive: F380Y -0.0928 | F380Y/beta1 -0.00759 | F380Y/beta2Delta -0.0383 | F380Y/beta4 0.000313 | [1] -0.00414 | R275C -0.0438 | R275C/beta1 -0.00595 | R275C/beta2Delta -0.0535 | R275C/beta4 -0.025 | R275C/Slo1WT/beta2 0.0321

CC(=O)C(=CN(C)C)Sc1ccc(Cl)cc1
inactive: F380Y 0.0299 | F380Y/beta1 -0.000152 | F380Y/beta2Delta 0.00502 | F380Y/beta4 0.000556 | [1] 0.0115 | R275C 0.0269 | R275C/beta1 0.0366 | R275C/beta2Delta 0.0244 | R275C/beta4 0.0484 | R275C/Slo1WT/beta2 -0.0118

Clc1cc(Cl)cc(Nc2ncnc(-n3cccc3)n2)c1
inactive: F380Y 0.0686 | F380Y/beta1 0.0545 | F380Y/beta2Delta 0.0354 | F380Y/beta4 0.0368 | [1] 0.0181 | R275C 0.00673 | R275C/beta1 0.00955 | R275C/beta2Delta 0.0395 | R275C/beta4 -0.0107 | R275C/Slo1WT/beta2 -0.0692

COc1ccc(CNCc2cc(OC)c(OC)c(OC)c2)cc1
active: F380Y/beta4 -0.1 | R275C/beta2Delta -0.0892 | R275C/Slo1WT/beta2 -0.102
inactive: F380Y -0.0783 | F380Y/beta1 0.0429 | F380Y/beta2Delta -0.0785 | [1] -0.099 | R275C -0.0423 | R275C/beta1 0.0356 | R275C/beta4 -0.0177

O=C1c2ccccc2C(=O)N1CNc1ccc(Oc2ccc(Cl)cc2)cc1
active: F380Y/beta1 0.986 | F380Y/beta4 0.151 | [1] 0.327 | R275C/beta1 0.443 | R275C/beta4 0.104
inactive: F380Y 0.0258 | F380Y/beta2Delta 0.0357 | R275C 0.06 | R275C/beta2Delta 0.0194 | R275C/Slo1WT/beta2 0.0127
